Our source for the outcome and Potency values is PubChem BioAssay (NCATS).

SMILES strings stand for the structures. Records with an inconclusive call do not appear. Active and inactive are the calls of the source. Calls follow the shape of the dose curve; as a rule, active = well fitted curve in the direction sought with a large enough effect; inconclusive = small, poorly fitted or top-dose-only effect, or another doubt; inactive = no such curve, though single readings can be large; an effect the other way counts as inactive or inconclusive.

Assay [1] is described as follows: S16 Schwann cell viability assay (CellTiter-Glo assay) (AID 624031).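 Also: native untransfected S16 rat Schwann cells; nearly all actives have a fitted effect of over 70% in size.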 The gist of the method: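 Concentration-effect curves come from CellTiter-Glo luminescence of S16 rat Schwann cells after 24 h compound exposure. Each reading was normalized to DMSO wells (0%) and wells without cells, and curves were ranked by r2 and response magnitude.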
A general note: ATP-based viability assays read luminescence as a measure of living cells.

For another assay, the system named is CP192. In words: qHTS profiling for inhibitors of Plasmodium falciparum proliferation (AID 504749). Also: nearly all actives have a fitted effect of over 60% in size. Also: potency is read from the fitted curve at half-maximal effect. The conditions noted are these: P. falciparum in erythrocytes, SYBR Green DNA, 72 h; series mostly up to 12.8 µM. The gist of the method: (§1)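 Quantitative HTS: compounds pinned into medium, infected erythrocytes added (0.3% parasitemia, 2.5% hematocrit), 72 h culture at 37 C under 5% CO2. Saponin/Triton lysis with SYBR Green I, overnight RT, then fluorescence read.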
In general terms: Quantitative high-throughput screening tests each substance at several concentrations.

The test system of another assay is CP266. Described as above. The conditions noted are these: P. falciparum in erythrocytes, SYBR Green DNA, 72 h; series mostly up to 12.8 µM. The gist of the method: as §1
The next assay relates to CP268. The description is as above. The conditions noted are these: P. falciparum in erythrocytes, SYBR Green DNA, 72 h; series mostly up to 12.8 µM. In short, it runs like this:
as §1

The subject of a further assay is CP286. Described as above. The conditions noted are these: P. falciparum in erythrocytes, SYBR Green DNA, 72 h; series mostly up to 12.8 µM. In short, it runs like this:
as §1

A further assay has as its system CP297. Described as above. The conditions noted are these: P. falciparum in erythrocytes, SYBR Green DNA, 72 h; series mostly up to 12.8 µM. The gist of the method:
as §1

The test system of the next assay is CP315. Described as above. The conditions noted are these: P. falciparum in erythrocytes, SYBR Green DNA, 72 h; series mostly up to 12.8 µM. The gist of the method: as §1
The test system of another assay is Dd2. Described as above. The conditions noted are these: P. falciparum in erythrocytes, SYBR Green DNA, 72 h; series mostly up to 12.8 µM. In short, it runs like this:
as §1

For the next assay, the system named is PC15. The assay is described as above. The conditions noted are these: P. falciparum in erythrocytes, SYBR Green DNA, 72 h; series mostly up to 12.8 µM. The gist of the method:
as §1

The test system of the next assay is W2. The description is as above. The conditions noted are these: P. falciparum in erythrocytes, SYBR Green DNA, 72 h; series mostly up to 12.8 µM. The gist of the method: as §1
The subject of a further assay is 3D7. The assay is described as above. The conditions noted are these: P. falciparum in erythrocytes, SYBR Green DNA, 72 h; series mostly up to 12.8 µM. In short, it runs like this: as §1
Another assay concerns ATS189. The assay is described as above. The conditions noted are these: P. falciparum in erythrocytes, SYBR Green DNA, 72 h; series mostly up to 12.8 µM. The gist of the method: as §1
Another assay deals with CP185. Described as above. The conditions noted are these: P. falciparum in erythrocytes, SYBR Green DNA, 72 h; series mostly up to 12.8 µM. The gist of the method: as §1
A further assay relates to CP252. Described as above. The conditions noted are these: P. falciparum in erythrocytes, SYBR Green DNA, 72 h; series mostly up to 12.8 µM. In short, it runs like this:
as §1

A further assay concerns ECU. Described as above. The conditions noted are these: P. falciparum in erythrocytes, SYBR Green DNA, 72 h; series mostly up to 12.8 µM. The gist of the method: as §1
A further assay relates to HB3. The description is as above. The conditions noted are these: P. falciparum in erythrocytes, SYBR Green DNA, 72 h; series mostly up to 12.8 µM. The gist of the method:
as §1

For another assay, the system named is TAB113. The description is as above. The conditions noted are these: P. falciparum in erythrocytes, SYBR Green DNA, 72 h; series mostly up to 12.8 µM. In short, it runs like this: as §1
Another assay has as its system N140. The description is as above. The conditions noted are these: P. falciparum in erythrocytes, SYBR Green DNA, 72 h; series mostly up to 12.8 µM. The gist of the method:
as §1

The next assay relates to PAD. The description is as above. The conditions noted are these: P. falciparum in erythrocytes, SYBR Green DNA, 72 h; series mostly up to 12.8 µM. The gist of the method:
as §1

The subject of the next assay is AS120. The description is as above. The conditions noted are these: P. falciparum in erythrocytes, SYBR Green DNA, 72 h; series mostly up to 12.8 µM. In short, it runs like this:
as §1

On to `COc1cc(N)c(Cl)cc1C(=O)N[C@H]1CCN(CCCOc2ccc(F)cc2)C[C@H]1OC`, for which the molecule was classed as inactive in assay [1]. In addition, the Potency result in the assay with CP192, in the assay on CP266, with CP268, in the assay on CP297, with CP315 and in the assay with PC15 was “inactive” throughout. The Potency was 3.55 µM (active) in the assay on CP286, 3.55 µM (active) in the assay on Dd2 and 5.1 µM (active) in the assay on W2.
As for `O[C@@](CCN1CCCC1)(c1ccccc1)C1CCCCC1`, the molecule was classed as inactive in assay [1]. Further, the Potency entry in the assay on 3D7, with ATS189, with CP185, in the assay on CP192, with CP252 and in the assay with CP266 was “inactive” throughout. For the same molecule, the Potency result in the assay with CP268, in the assay on CP286, in the assay on CP297, with CP315, in the assay with ECU and in the assay on HB3 was “inactive” each time. Moreover, the Potency result in the assay with TAB113 was “inactive”. Further, the Potency in the assay on W2 is 0.455 µM (active).
As for `COC(=O)C1=C(C)NC(C)=C(C(=O)OC(C)C)[C@H]1c1cccc2nonc12`, the result in assay [1] was inactive. In addition, the Potency result in the assay with CP185, in the assay on CP192, in the assay on CP266, in the assay with Dd2, in the assay with PAD and in the assay on PC15 was “inactive” each time. In addition, in the assay on N140, the Potency is 3.16 µM (active).
As for `C[C@@H]1C[C@H]2[C@@H]3C[C@H](F)C4=CC(=O)C=C[C@@]4(C)[C@]3(F)[C@H](O)C[C@]2(C)[C@@]1(O)C(=O)CO`, the molecule was called inactive in assay [1]. For the same molecule, the Potency entry with 3D7, in the assay with AS120, with ATS189, in the assay on CP185, in the assay on CP192 and in the assay on CP252 was “inactive” throughout. In addition, the Potency result with CP266, in the assay with CP268, in the assay with CP286, in the assay with CP297, in the assay on CP315 and in the assay with Dd2 was “inactive” throughout. Besides, the Potency result in the assay with ECU, with HB3, in the assay with N140, in the assay with PAD, in the assay on PC15 and in the assay on TAB113 was “inactive” throughout. Besides, in the assay with W2, the Potency entry was “inactive”.
On to `C[C@@H]1O[C@H](O[C@@H]2\C=C/C=C\C=C/C=C\C[C@H](C)OC(=O)/C=C\[C@H]3O[C@@H]3C[C@H](O)C[C@]3(O)C[C@@H](O)[C@@H](C(=O)O)[C@H](C2)O3)[C@@H](O)[C@H](N)[C@@H]1O` (stereo in doubt), for which the molecule was called inactive in assay [1]. The Potency entry in the assay with 3D7, in the assay with AS120, with ATS189, with CP185, in the assay with CP192 and in the assay with CP252 was “inactive” in each case. The Potency result in the assay with CP266, with CP286, in the assay on CP297, with CP315, with Dd2 and with ECU was “inactive” throughout. Also, the Potency entry in the assay on HB3, in the assay with N140, in the assay with PAD, in the assay with PC15, in the assay on TAB113 and in the assay with W2 was “inactive” throughout.
In the case of `NS(=O)(=O)c1cc2c(cc1C(F)(F)F)N[C@H](Cc1ccccc1)NS2(=O)=O`, the outcome in assay [1] was inactive. In addition, the Potency entry in the assay with 3D7, in the assay with AS120, in the assay on ATS189, in the assay on CP185, in the assay with CP192 and in the assay on CP252 was “inactive” each time. In addition, the Potency entry in the assay on CP266, with CP268, in the assay with CP286, in the assay with CP297, in the assay with CP315 and with Dd2 was “inactive” throughout. Also, the Potency entry in the assay on ECU, with HB3, in the assay with N140, in the assay with PAD, with PC15 and with TAB113 was “inactive” each time. Besides, in the assay with W2, the Potency result was “inactive”.
Turning to `NC[C@@H]1O[C@@H](O[C@H]2[C@H](O)[C@H](O[C@@H]3O[C@H](CO)[C@@H](O)[C@H](N)[C@@H]3O)[C@@H](N)C[C@H]2N)[C@H](N)C[C@@H]1O`, the molecule was called inactive in [1]. For the same molecule, the Potency entry with 3D7, with AS120, in the assay on ATS189, in the assay on CP185, with CP192 and with CP252 was “inactive” throughout. Also, the Potency result in the assay on CP266, in the assay with CP268, in the assay with CP286, in the assay with CP297, in the assay with CP315 and in the assay on Dd2 was “inactive” throughout. For the same molecule, the Potency result with ECU, with HB3, in the assay with N140, with PAD, with PC15 and in the assay on TAB113 was “inactive” each time. The Potency result in the assay on W2 is “inactive”.
